In the supplement of paper PMC9694430:
Counter-ions that a name gives are not always drawn.

Columns and labels:
Experiment in all cases: thermal shift delta Tm vs DMSO control; higher = stronger stabilization (binding)
Conditions in all cases: 12.5 µM; protein concentration 2 µM
LOC_OS01G01410-cb001 = tested on: LOC_OS01G01410-cb001
Outline: (§1)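 Purified, E. coli-expressed rice kinase domain constructs were tested by differential scanning fluorimetry in 96-well plates: 19.5 μl of 2 μM kinase in 100 mM potassium phosphate pH 7.5, 150 mM NaCl, 10% glycerol, 5 × SYPRO Orange, plus compound in DMSO. Fluorescence was read from 25°C to 95°C at 0.05°C/s. Melting temperatures came from Boltzmann fits, and the shift is the triplicate mean relative to protein with DMSO alone.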

LOC_OS01G02750-cb003 = tested on: LOC_OS01G02750-cb003
Outline: as §1

LOC_OS01G10900-cb004 = tested on: LOC_OS01G10900-cb004
Outline: as §1

LOC_OS01G13800-cb001 = tested on: LOC_OS01G13800-cb001
Outline: as §1

LOC_OS01G14860-cb001 = tested on: LOC_OS01G14860-cb001
Outline: as §1

LOC_OS01G21960-cb002 = tested on: LOC_OS01G21960-cb002
Outline: as §1

LOC_OS01G39600-cb002 = tested on: LOC_OS01G39600-cb002
Outline: as §1

LOC_OS01G48390-cb002 = tested on: LOC_OS01G48390-cb002
Outline: as §1

LOC_OS01G51400-cb002 = tested on: LOC_OS01G51400-cb002
Outline: as §1

LOC_OS01G52050-cb004 = tested on: T1, LOC_OS01G52050-cb004
T1 sequence (whole entry): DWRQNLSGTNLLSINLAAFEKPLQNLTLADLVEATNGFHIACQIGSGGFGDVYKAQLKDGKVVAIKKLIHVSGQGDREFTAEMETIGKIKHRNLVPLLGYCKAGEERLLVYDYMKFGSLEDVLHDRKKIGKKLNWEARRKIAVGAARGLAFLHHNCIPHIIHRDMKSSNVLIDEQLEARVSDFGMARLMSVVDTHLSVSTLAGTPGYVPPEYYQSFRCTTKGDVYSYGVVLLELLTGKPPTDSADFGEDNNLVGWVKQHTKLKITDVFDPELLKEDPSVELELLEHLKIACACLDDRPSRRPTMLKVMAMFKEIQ
Outline: as §1

LOC_OS01G57100-cb003 = tested on: LOC_OS01G57100-cb003
Outline: as §1

LOC_OS01G60330-cb001 = tested on: LOC_OS01G60330-cb001
Outline: as §1

LOC_OS01G60700-cb002 = tested on: LOC_OS01G60700-cb002
Outline: as §1

LOC_OS01G63280-cb003 = tested on: LOC_OS01G63280-cb003
Outline: as §1

LOC_OS01G67340-cb003 = tested on: LOC_OS01G67340-cb003
Outline: as §1

LOC_OS01G70970-cb002 = tested on: LOC_OS01G70970-cb002
Outline: as §1

LOC_OS02G07810-cb001 = tested on: LOC_OS02G07810-cb001
Outline: as §1

LOC_OS02G08530-cb003 = tested on: LOC_OS02G08530-cb003
Outline: as §1

LOC_OS02G14120-cb001 = tested on: LOC_OS02G14120-cb001
Outline: as §1

LOC_OS02G17970-cb001 = tested on: LOC_OS02G17970-cb001
Outline: as §1

SMILES | thermal shift delta Tm (LOC_OS01G01410-cb001) [°C] | thermal shift delta Tm (LOC_OS01G02750-cb003) [°C] | thermal shift delta Tm (LOC_OS01G10900-cb004) [°C] | thermal shift delta Tm (LOC_OS01G13800-cb001) [°C] | thermal shift delta Tm (LOC_OS01G14860-cb001) [°C] | thermal shift delta Tm (LOC_OS01G21960-cb002) [°C] | thermal shift delta Tm (LOC_OS01G39600-cb002) [°C] | thermal shift delta Tm (LOC_OS01G48390-cb002) [°C] | thermal shift delta Tm (LOC_OS01G51400-cb002) [°C] | thermal shift delta Tm (LOC_OS01G52050-cb004) [°C] | thermal shift delta Tm (LOC_OS01G57100-cb003) [°C] | thermal shift delta Tm (LOC_OS01G60330-cb001) [°C] | thermal shift delta Tm (LOC_OS01G60700-cb002) [°C] | thermal shift delta Tm (LOC_OS01G63280-cb003) [°C] | thermal shift delta Tm (LOC_OS01G67340-cb003) [°C] | thermal shift delta Tm (LOC_OS01G70970-cb002) [°C] | thermal shift delta Tm (LOC_OS02G07810-cb001) [°C] | thermal shift delta Tm (LOC_OS02G08530-cb003) [°C] | thermal shift delta Tm (LOC_OS02G14120-cb001) [°C] | thermal shift delta Tm (LOC_OS02G17970-cb001) [°C]
CC(C)n1nc(-c2ccc3oc(N)nc3c2)c2c(N)ncnc21 | 0.59 | 1.42 | 0.77 | -0.13 | 0.42 | 0.3 | -0.69 | 1.9 | 0.43 | 0.95 | 0.15 | 0.88 | 0.9 | 0.99 | 0.39 | 0.54 | 0.31 | 1.77 | 1.77 | 1.04
O=c1[nH]nc(Sc2ncc([N+](=O)[O-])s2)n1-c1ccc2c(c1)OCCO2 | 1.48 |  | 8.23 | 1.65 | 2.21 | 1.25 |  | 2.84 | -0.65 | -3.66 | 6.97 | 0 | 4.73 |  | -6.49 | -7.96 | 1.41 | 1.83 |  | 3.38
Cc1cc(O)c2c(c1)C(=O)c1cccc(O)c1C2=O [Chrysophanic Acid] | -0.01 | -3.42 | 1.45 | 0.25 | 0.31 | 0.83 |  | 1.12 | -0.16 | -0.47 | 5.05 | 0.02 | 0.52 |  |  | -3.4 | 0.6 | -0.63 | -2.71 | 1.94
O=C(O[C@@H]1Cc2c(O)cc(O)cc2O[C@@H]1c1cc(O)c(O)c(O)c1)c1cc(O)c(O)c(O)c1 [(-)-Epigallocatechin Gallate] | 0.41 |  | -1.77 | 3.77 | 3.47 | 4.17 | 1.4 | 1.57 | 0.81 | 2.23 | 13.4 | 0.66 | -5.2 |  | 1 | -0.02 | 3.56 | -2.15 | 0.07 | 
O=c1c(O)c(-c2cc(O)c(O)c(O)c2)oc2cc(O)cc(O)c12 [Myricetin] | 2.93 | 26.2 | 1.94 | 1.96 | 5.72 | 5.56 | 4.45 | 2.72 | 2.08 | 5.01 | 7.25 | 8.95 | -2.19 |  | 2.79 | 2.23 | 2.22 | 2.57 | 2.73 | 5.74
C=CC(=O)Nc1cccc(Oc2nc(Nc3ccc(N4CCN(C)CC4)cc3)nc3ccsc23)c1 | 2.67 | 1.02 | 2.04 | 0.55 | 0.91 | 1.61 | 0.15 | 1.38 | 0.79 | 1.94 | 2.41 | 0.93 | 3.14 | 0.86 | 0.85 | 1.8 | 1.13 | 2.66 | 3.63 | 2.18
CC(C)=CC[C@@H](O)C1=CC(=O)c2c(O)ccc(O)c2C1=O [Shikonin] | 5.01 | 17.4 | 9.19 | 2.82 | 7.52 | 1.95 |  | 5.3 | 18.6 | 12.1 |  | -0.94 | 3.41 |  | -2.36 | -5.42 | 0.63 | -0.15 | -4.81 | 3.84
Nc1nccc(Oc2ccc3c(C(=O)Nc4cccc(C(F)(F)F)c4)cccc3c2)n1 | 0.89 | 1.42 | 0.88 | 1.39 | 3.82 | 1.43 | 0.93 | 1.13 | 0.12 | 1.04 | 1.31 | 1.99 | 0.86 | 7.54 | 0.91 | 0.71 | 0.76 | 0.59 | 1.14 | 1.47
Nc1nccc(Oc2ccc(NC(=O)c3c[nH]cc(-c4ccc(F)cc4)c3=O)cc2F)c1Cl | 1.82 | 5.03 | 3.07 | 0.39 | 5.69 | 1.58 |  | 2.63 | 0.87 | 2.83 | 2.6 | 1.42 | 1.09 | 7.56 | 2.23 | 6.22 | 1.41 | 2.08 | 8.06 | 1.52
Cn1sc(=O)n(Cc2ccccc2)c1=O | -9.79 | -0.38 |  | 0.24 | -0.11 | 1.01 | 0.5 | 0.64 | 0.21 | -0.28 | 3.29 | -0.15 | 2.66 | 1.02 | -1.31 |  | 2.24 | -1.23 | -0.52 | 1.81
CC(C)c1cnn2c(NCc3ccccc3-n3cccn3)nc(OC3CCCNC3)nc12 (centres undefined) | 0 | 1.24 | 0.29 | 0.99 | 0.39 | 1.47 | -0.1 | 0.28 | 0.35 | 0.43 | 0.42 | 1.35 | 1.26 | 0.47 | 0.65 | 0.27 | 0.85 | 0.74 | -0.11 | 2.44
C[C@H]1CNCCCN1S(=O)(=O)c1cccc2cncc(F)c12 [Ripasudil (K-115) hydrochloride dihydrate] | 0.29 | 1.34 | 0.28 | 1.05 | 0.24 | 0.88 | 0.39 | 0.68 | 0.21 | 0.63 | 0.7 | 1.17 | 1.6 | 0.79 | 0.45 | 0.28 | 1.1 | 0.65 | 1.57 | 1.75
C=CC(=O)Nc1cccc(Oc2nc(Nc3ccc(N4CCN(C)CC4)cc3)ncc2Cl)c1 | 4.21 |  | 3.56 | 0.23 | 1.91 | 1.42 | 3.8 | 7.69 | 1.75 | 3.38 | -0.75 | 1.82 | 0.8 | 0.27 | -0.1 | 3.9 | 0.94 | 2.58 | 8.31 | 0
CC(=O)O/N=C1/C(c2c(O)[nH]c3cc(Br)ccc23)=Nc2ccccc21 [BIO-acetoxime] | 2.35 | -1.15 | -2.37 |  | 6.31 | 0.48 | -0.05 | 3.95 | 0.25 | 0.12 | -10.7 | 0.36 | -0.6 | 0.15 | -1.03 | -1.11 |  | 2.87 | -2.97 | 
